Where “and” joins values, the source holds several entries; their conditions need not be identical. Equal values may be shown once. Inconclusive results are not listed. The source holds several records for some structures; these can differ, active in one and inactive in another. Calls of active or inactive are those of the source. Unless noted, calls follow the shape of the dose curve; as a rule, active = well fitted curve in the direction sought with a large enough effect; inconclusive = small, poorly fitted or top-dose-only effect, or another doubt; inactive = no such curve, though single readings can be large; an effect the other way counts as inactive or inconclusive.
What was measured:
[1] = Stat Signaling Pathway (AID 446; active = well fitted curve in either direction with a large enough effect, not every such curve was filed as active)
Method in brief: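 ME-180 SIE-bla cells; overnight plating; cpd + IL-6 40 pM, 5 h, 37 C; LiveBLAzer 2.5 h RT; 460/530 nm emission ratio. Normalized to 300 pM IL-6 and 125 nM JAK inhibitor controls.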

[2] = target: Guanine nucleotide-binding protein G(i) subunit alpha-1 (Homo sapiens) (UniProt P63096); experiment: qHTS Assay for Inhibitors of RGS12 GoLoco Motif Activity (Green Fluorophore) (AID 879)
Method in brief: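 Fluorescence polarization assay: 50 nM Gαi1 with 10 nM FITC-labeled RGS12 GoLoco peptide in 10 mM Tris pH 7.5, 150 mM NaCl, 0.1 mM GDP, 0.05% NP40, 10 min at room temperature with compound.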

[3] = target: Cytochrome P450 2C19 (Homo sapiens) (UniProt P33261); experiment: qHTS Assay for Inhibitors and Substrates of Cytochrome P450 2C19 (AID 899)
Method in brief: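 NADPH-dependent conversion of Luciferin-H EGE (10uM, at KM) by 5nM enzyme in 50mM KPO4, 60 min at 37C following 10 min compound preincubation. Stopped with luciferin detection buffer; luminescence read after 20 min.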

[4] = target: Pyruvate kinase (Leishmania mexicana) (UniProt Q27686); experiment: qHTS Validation Assay for Inhibitors of Leishmania Mexicana Pyruvate Kinase (AID 945)
Method in brief: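 Pyruvate kinase activity of E451W LmPYK (0.2 nM) was followed as ATP output after 1 h at room temperature with 0.5 mM PEP and 0.1 mM ADP, detected by PKLight luminescence.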

[5] = target: alpha-glucosidase (Oryza sativa, rice) (UniProt Q653V4); experiment: Counterscreen for Glucocerebrosidase Inhibitors: qHTS Assay for Rice alpha-Glucosidase at pH 5.0 (AID 997)
Method in brief: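 Rice alpha-glucosidase (4 nM final) with 400 uM 4-methylumbelliferyl-alpha-D-glucopyranoside in citrate buffer pH 5.0, 20 min at room temperature, stopped at pH 10; fluorescence 365/440 nm, compounds 0.7 nM–77 uM, AC50 from Hill fits.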

[6] = target: Cytochrome P450 3A4 (Homo sapiens) (UniProt P08684); experiment: qHTS Assay for Inhibitors and Substrates of Cytochrome P450 3A4 (AID 884)
Method in brief: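 20 nM human CYP3A4 with 25 uM Luciferin-PPXE (at KM) in 200 mM KPO4, preincubated 10 min with compound; NADPH regeneration started a 60 min RT reaction. Luciferin detected by luminescence, normalized to 57 uM ketoconazole as full inhibition.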

[7] = target: Cytochrome P450 2C9 (Homo sapiens) (UniProt P11712); experiment: qHTS Assay for Inhibitors and Substrates of Cytochrome P450 2C9 (AID 883)
Method in brief: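 A luminogenic readout tracked human CYP2C9 (10nM) converting deoxyluciferin (100uM, at KM) in 25mM KPO4 during 60 min at 37C with regenerated NADPH. Values normalized to 57uM sulphaphenazole as complete inhibition.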

[8] = KB-8-5-11 Cancer Cell Toxicity qHTS against the NCATS CANVASS Library (AID 1347364)
Method in brief: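 Plate 500 KB-8-5-11 cells per well in DMEM + 10% FBS, add compounds by pin transfer, incubate 72 hr at 37C. Add CellTiter-Glo, wait 10 minutes at room temperature, read luminescence.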

[9] = MCF7 Cancer Cell Toxicity qHTS against the NCATS CANVASS Library (AID 1347369)
Method in brief: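 Cells seeded at 500/well, then compound pinned. Plates incubated 72 hr at 37C, 5% CO2. CellTiterGlo added; luminescence read.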

[10] = qHTS for ATAD5 Antagonist screened against the NCATS CANVASS Library (AID 1347370)
Method in brief: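 HEK293T cells with stably integrated ATAD5-luciferase reporter, 2000/well, 5 h attachment; compounds plus 10 µM 5-fluorouridine, 16 h at 37 °C. Luciferase luminescence read, with CellTiter-Fluor viability read first.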

[11] = qHTS for Hypoxia signaling pathway (HIF-1) antagonists against the NCATS CANVASS Library (AID 1347374)
Method in brief: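 HRE-bla ME-180 cells in medium with 0.5% dialyzed FBS received compounds (11-point series) plus CoCl2 (60 uM addition stock) for 17 hrs at 37C. Beta-lactamase activity read with CCF4 (405 nm ex, 460/530 nm em); CellTiter-Glo viability measured in same wells.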

[12] = qHTS for Inflammasome Signaling Inhibitors: IL-1-beta AlphaLISA screen against the NCATS CANVASS Library (AID 1347379)
Method in brief: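 THP-1 cells pretreated 1 hr with compound (up to 57.5 uM final), then stimulated with LPS (250 ng/mL final) and ATP (1.25 mM final). Secreted IL-1B measured by AlphaLISA after 16 hr; glyburide as positive control.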

[13] = qHTS for Activators of p53 Stress Response Pathway screened against the NCATS CANVASS Library (AID 1347388)
Method in brief: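 p53RE-bla HCT-116 cells (4000/well) were plated 5 h at 37C, exposed to compounds for 16 h at 37C over an 11-point concentration series, then loaded with CCF4 for 2 h at room temperature; 460/530 nm emission ratio read.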

[14] = Secretion counterscreen for inhibitors of the SERCaMP assay screened against the NCATS CANVASS Library (AID 1347390)
Method in brief: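 SH-SY5Y-GLuc STOP cells; 4 h attach; cpds 0.001 - 77 uM (qHTS, 11 pts), 20 h 37C/5% CO2; coelenterazine in glow buffer; luminescence, 5 s exposure.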

[15] = qHTS for activators of dead-cell proteases activity screened against the NCATS CANVASS Library (AID 1347392)
Method in brief: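 HepG2 cells (2000/well) attached 18 h at 37C, then exposed 5 h to compounds (11-point qHTS). Dead-cell protease activity read as luminescence from cell-impermeant AAF-aminoluciferin substrate after 15 min at room temperature.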

[16] = qHTS for inhibitors of ER calcium dysfunction: SERCaMP assay screened against the NCATS CANVASS Library (AID 1347393)
Method in brief: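 qHTS in SH-SY5Y reporter cells: 16 h compound pretreatment, 4 h thapsigargin, then secreted Gaussia luciferase measured by luminescence.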

[17] = Redox Reaction Profiling qHTS: Assay Interference Panel against the NCATS CANVASS Library (AID 1347401)
Method in brief: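 Resazurin (5 uM) conversion to resorufin measured with 200 uM DTT in 50 mM HEPES pH 7.3, 50 mM NaCl. Compounds tested in 11-point qHTS series. Fluorescence (ex 525/em 598 nm) read before and after 15 min dark incubation.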

[18] = qHTS for inhibitors of Rabies Virus screened against the NCATS CANVASS Library (AID 1347402; calls by dose curve)
[19] = target: Nuclear receptor subfamily 1 group I member 3 (Homo sapiens) (UniProt Q14994); experiment: qHTS for Constitutive Androstane Receptor (CAR) Antagonist screened against the NCATS CANVASS Library (AID 1347372)
Method in brief: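 HepG2 cells stably carrying hCAR and a CYP2B6-2.2kb luciferase reporter were exposed to compounds plus 50 nM CITCO for 24hr at 37C. CAR activity was read by ONE-Glo luminescence, with viability measured first by CellTiter-Fluor.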

[20] = qHTS for inhibitors of Wild type Zika virus screened against the NCATS CANVASS Library (AID 1347396)
Method in brief: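 Vero 766 cells, 1000/well, o/n attach; cpds pin-transferred (11-pt qHTS); WT Zika added; 72 h, 37C, 5% CO2; CellTiter Glo lumi. Uninfected + vehicle = 100% inhibition.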

Measured: Potency

Chain of Pyruvate kinase (Leishmania mexicana) (Q27686 2-499 E452W): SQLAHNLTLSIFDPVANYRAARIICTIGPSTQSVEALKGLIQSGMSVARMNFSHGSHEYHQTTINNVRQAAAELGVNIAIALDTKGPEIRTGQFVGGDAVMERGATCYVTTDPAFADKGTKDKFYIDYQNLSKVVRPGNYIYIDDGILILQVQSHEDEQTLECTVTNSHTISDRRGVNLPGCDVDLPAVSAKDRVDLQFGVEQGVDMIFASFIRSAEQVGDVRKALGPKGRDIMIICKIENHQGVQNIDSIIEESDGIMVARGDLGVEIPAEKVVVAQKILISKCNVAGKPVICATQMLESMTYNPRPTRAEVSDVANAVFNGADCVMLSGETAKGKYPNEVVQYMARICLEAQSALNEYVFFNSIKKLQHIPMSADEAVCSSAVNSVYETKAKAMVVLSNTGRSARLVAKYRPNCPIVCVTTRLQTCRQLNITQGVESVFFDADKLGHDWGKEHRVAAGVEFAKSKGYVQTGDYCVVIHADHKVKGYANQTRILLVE
Chain of Cytochrome P450 2C19 (Homo sapiens) (P33261 whole entry, looked up): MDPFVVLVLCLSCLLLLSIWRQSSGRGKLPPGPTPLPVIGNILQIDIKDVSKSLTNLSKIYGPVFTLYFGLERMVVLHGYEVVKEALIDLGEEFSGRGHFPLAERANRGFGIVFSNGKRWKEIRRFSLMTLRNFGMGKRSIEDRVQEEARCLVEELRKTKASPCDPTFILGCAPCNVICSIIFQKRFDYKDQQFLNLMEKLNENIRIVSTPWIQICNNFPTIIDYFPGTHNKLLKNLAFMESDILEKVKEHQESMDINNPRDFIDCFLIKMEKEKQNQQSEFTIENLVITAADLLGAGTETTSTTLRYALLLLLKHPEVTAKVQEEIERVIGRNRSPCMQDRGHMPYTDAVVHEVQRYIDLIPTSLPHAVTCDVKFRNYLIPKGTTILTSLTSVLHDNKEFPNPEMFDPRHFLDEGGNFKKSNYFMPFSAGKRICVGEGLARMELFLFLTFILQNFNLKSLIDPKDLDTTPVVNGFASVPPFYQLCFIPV
Chain of Guanine nucleotide-binding protein G(i) subunit alpha-1 (Homo sapiens) (P63096 whole entry, looked up): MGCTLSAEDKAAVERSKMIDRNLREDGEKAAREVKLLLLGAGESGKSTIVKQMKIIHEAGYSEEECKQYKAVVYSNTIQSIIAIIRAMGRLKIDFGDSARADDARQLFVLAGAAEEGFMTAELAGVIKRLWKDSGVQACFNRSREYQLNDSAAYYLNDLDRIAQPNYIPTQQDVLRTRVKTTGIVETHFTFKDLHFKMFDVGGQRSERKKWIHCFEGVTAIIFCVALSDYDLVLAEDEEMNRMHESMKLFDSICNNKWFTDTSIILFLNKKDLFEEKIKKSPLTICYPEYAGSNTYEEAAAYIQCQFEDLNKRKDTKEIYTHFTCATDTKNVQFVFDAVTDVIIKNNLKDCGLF
Chain of Nuclear receptor subfamily 1 group I member 3 (Homo sapiens) (Q14994 whole entry, looked up): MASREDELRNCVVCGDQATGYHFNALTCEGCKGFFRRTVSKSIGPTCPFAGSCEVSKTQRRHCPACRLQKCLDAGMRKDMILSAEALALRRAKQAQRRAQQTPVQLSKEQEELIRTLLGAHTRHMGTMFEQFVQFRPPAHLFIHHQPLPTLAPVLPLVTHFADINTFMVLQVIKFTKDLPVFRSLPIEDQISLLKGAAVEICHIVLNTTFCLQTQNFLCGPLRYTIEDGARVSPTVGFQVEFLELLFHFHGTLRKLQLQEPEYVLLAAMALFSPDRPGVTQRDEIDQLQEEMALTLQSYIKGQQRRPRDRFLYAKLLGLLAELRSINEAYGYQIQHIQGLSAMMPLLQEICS
Chain of Cytochrome P450 2C9 (Homo sapiens) (P11712 whole entry, looked up): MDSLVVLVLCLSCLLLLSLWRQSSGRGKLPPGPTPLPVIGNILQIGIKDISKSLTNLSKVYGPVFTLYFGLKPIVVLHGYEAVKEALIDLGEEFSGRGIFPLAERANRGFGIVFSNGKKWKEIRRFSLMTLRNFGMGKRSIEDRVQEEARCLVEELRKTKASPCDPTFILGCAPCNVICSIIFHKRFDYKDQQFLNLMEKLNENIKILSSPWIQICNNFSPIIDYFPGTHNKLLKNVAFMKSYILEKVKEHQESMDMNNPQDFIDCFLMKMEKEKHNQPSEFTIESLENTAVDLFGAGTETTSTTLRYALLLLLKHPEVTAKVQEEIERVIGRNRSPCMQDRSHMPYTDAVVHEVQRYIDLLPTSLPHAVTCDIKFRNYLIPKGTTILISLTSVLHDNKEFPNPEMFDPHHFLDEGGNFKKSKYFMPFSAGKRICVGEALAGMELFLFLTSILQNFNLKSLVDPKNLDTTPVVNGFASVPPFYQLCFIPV
Chain of Cytochrome P450 3A4 (Homo sapiens) (P08684 whole entry, looked up): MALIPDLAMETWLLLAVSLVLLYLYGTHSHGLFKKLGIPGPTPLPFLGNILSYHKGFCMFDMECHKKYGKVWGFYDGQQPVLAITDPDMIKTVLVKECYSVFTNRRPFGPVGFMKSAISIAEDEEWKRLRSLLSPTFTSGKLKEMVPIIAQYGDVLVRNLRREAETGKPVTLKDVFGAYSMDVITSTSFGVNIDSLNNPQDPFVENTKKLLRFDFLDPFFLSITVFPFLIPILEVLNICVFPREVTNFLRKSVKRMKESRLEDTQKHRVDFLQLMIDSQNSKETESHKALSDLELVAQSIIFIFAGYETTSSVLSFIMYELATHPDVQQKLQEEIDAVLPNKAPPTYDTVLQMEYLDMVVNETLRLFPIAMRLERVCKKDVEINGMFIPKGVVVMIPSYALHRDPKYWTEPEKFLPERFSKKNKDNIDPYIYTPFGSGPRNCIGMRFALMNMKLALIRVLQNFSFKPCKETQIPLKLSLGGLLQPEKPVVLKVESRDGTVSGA

O=C1NCN(c2ccccc2)C12CCN(C[C@H]1COc3ccccc3O1)CC2
inactive and 7.94 µM (active): [3]
inactive: [1] | [2] | [4] | [5]

C=C(C)[C@H]1CN[C@H](C(=O)O)[C@@H]1CC(=O)O
inactive: [2] | [6] | [4] | [5]

CCCC(=O)OCC[N+](C)(C)C
inactive: [1]

CN1CCN(C(=O)OC2c3nccnc3C(=O)N2c2ccc(Cl)cn2)CC1 (centres undefined)
inactive: [1]

CCOC(=O)c1cc2c(cn1)[nH]c1ccccc12
inactive: [1]

C/C(O)=C(/C#N)C(=O)Nc1cc(Br)ccc1Br
active: [7] 7.94 µM
inactive: [1] | [2] | [3] | [4] | [5]

NC[C@@H](CC(=O)O)c1ccc(Cl)cc1
inactive: [1] | [3]

C/C(=C\C=C/[C@@H](C)C(=O)O)[C@H]1CN[C@H](C(=O)O)[C@@H]1CC(=O)O
inactive: [3]

COc1ccc(C[C@H]2NC[C@H](O)[C@@H]2OC(C)=O)cc1
active: [3] 3.16 µM

CC(C)(c1ccc(OCC2CO2)cc1)c1ccc(OCC2CO2)cc1 (centres undefined)
inactive: [6]

O=C1CC[C@@]2(O)[C@H]3Cc4ccc(O)c5c4[C@@]2(CCN3CC2CC2)[C@@H]1O5
inactive: [1] | [2] | [4] | [5]

COC(=O)CN1CN(c2ccccc2)C2(CCN(Cc3ccc4ccccc4c3)CC2)C1=O
inactive: [7]

COC1=CC(=O)OC(/C=C/c2ccccc2)C1 (centres undefined)
inactive: [1]

Cn1cc(C(=O)C(=O)N[C@H]2CN3CCC2CC3)c2ccccc21
inactive: [7]

C[C@H](N)Cc1cnc[nH]1
inactive: [1] | [2] | [4] | [5]

CCN1C[C@]2(COC(=O)c3ccccc3N3C(=O)C[C@H](C)C3=O)CC[C@H](OC)[C@@]34[C@@H]5C[C@H]6[C@H](OC)[C@H]5[C@](O)(C[C@@H]6OC)[C@@](O)([C@@H](OC)[C@@H]23)[C@@H]14
inactive: [7]

NC(=NCCc1ccc(I)cc1)SCCCc1cnc[nH]1
active: [6] 0.794 µM

CC1=C(O)C(=O)[C@H]2O[C@@H]2C1=O
active: [3] 0.158 µM

CN(C(=O)Cc1ccc(Cl)c(Cl)c1)[C@H](CN1CCCC1)c1ccccc1
active: [6] 6.31 µM | [3] 0.316 µM

CCN1C[C@]2(C)CC[C@@H](O)[C@]34C1[C@H](C[C@H]23)C12CCC(CC14)[C@](O)(CO)[C@H]2O (some centres undefined)
inactive: [8] | [9] | [10] | [11] | [12] | [13] | [14] | [15] | [16] | [17] | [18]

CC(C)n1cnc2c(C(=O)N[C@H]3CN4CCC3CC4)cc(Cl)cc21
inactive: [6]
active: [7] 0.398 µM

CC(=O)N[C@H]1CCN2CCC[C@H]12
active: [17] 63.2 µM
not listed: [1] | [2] | [3] | [4] | [5] | [6] | [7]
inactive: all other assays above

O=C(Cc1ccc(Cl)c(Cl)c1)N1CCCC[C@H]1CN1CCCC1
inactive: [1] | [2] | [4] | [5]
active: [6] 7.94 µM | [3] 6.31 µM

C[C@@H](N)Cn1ccc2cc(F)c(Cl)cc21
active: [7] 3.98 µM

CN1[C@@H]2CC[C@H]1CC(OC(=O)N1Cc3ccccc3NC1=O)C2 (some centres undefined)
inactive: [6]

CO[C@@H](/C=C/CC/C=C/C(=O)O)[C@@H](O)[C@H](C)/C=C(\C)[C@@H](O)[C@H](C)C(=O)CCCC1CC(=O)NC(=O)C1
not listed: [1] | [2] | [3] | [4] | [5] | [6] | [7]
inactive: all other assays above

N[C@H](C(=O)O)c1cc(=O)[nH]o1
inactive: [2] | [7] | [6] | [3] | [4] | [5]

C=CCN1CC[C@]23c4c5ccc(O)c4O[C@@H]2C(=O)CC[C@]3(O)[C@H]1C5
inactive: [1]

CC1=CC2CC[C@@H]3[C@@H](C)C[C@H](C)[C@@H](C1)N23 (some centres undefined)
not listed: [1] | [2] | [3] | [4] | [5] | [6] | [7] | [14]
inactive: all other assays above

CCC[C@H]1CC[C@H]2[C@H](C)CCC[C@H]2N1
not listed: [1] | [2] | [3] | [4] | [5] | [6] | [7] | [17]
inactive: all other assays above

O[C@H]1CCCC[C@H]1N1CCC(c2ccccc2)CC1
inactive: [1]

CCCCC1(C2CCCC2)Cc2cc(OCCCC(=O)O)c(Cl)c(Cl)c2C1=O (centres undefined)
inactive: [6]

CNCCc1ccc(O)cc1
not listed: [1] | [2] | [3] | [4] | [5] | [6] | [7]
inactive: all other assays above

COc1ccc(C23Oc4cc(OC)cc(OC)c4[C@](O)([C@H](c4ccccc4)C2C(=O)NCCCCNC(=O)c2ccccc2)[C@@H]3O)cc1 (some centres undefined)
not listed: [1] | [2] | [3] | [4] | [5] | [6] | [7] | [16]
inactive: all other assays above

From PubChem BioAssay (NCATS)
